Measured values reported in PubChem BioAssay.
This is one part of the list. Unmarked numbers belong to inactive results. Calls of active or inactive are those of the source.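 Rule for the calls, unless noted: active = mean inhibition of at least 40% at 20 µM; inactive = the rest.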

Assays:
[1] = apoptosome-driven caspase-3 activation blockers – biochemical, fluorescence, DEVD-Rh110, 20 µM, confirmation (AID 504614); conditions: reconstituted apoptosome, caspase-3 DEVD-Rh110 fluorescence; at 20 µM; stronger effect = higher value;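 note: plate controls were DMSO wells for no effect and DEVD-CHO caspase inhibitor control wells for full effect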
[2] = detection-step artefacts after completed caspase reaction – biochemical, fluorescence, Rh110, 20 µM, artefact control for Apaf-1 inhibitor project, confirmation (AID 504615;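 active = signal rise of 40% or more at 20 µM, treated as a fluorescence artifact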); conditions: quenched caspase reaction, at 20 µM, stronger effect = higher value
[3] = fluorescence interference of Apaf-1 inhibitor hits, dose response, artefact control for Apaf-1 inhibitor project (AID 588538; call rule not given here); conditions: fluorescence interference counterscreen, Apaf-1 assay format

Row | Compound | inhibition [1] | activation (fluorescence interference) [2] [%] | IC50 [3] [µM]
1 | Cc1ccc(-c2ccc(/C=N/NC(=O)CN3CCOCC3)o2)cc1[N+](=O)[O-] | 27.9% | -3.95 | 
2 | COc1ccc(N(CCC(=O)NCCc2ccccc2)S(=O)(=O)c2ccc(C)cc2C)cc1 | 35.9% | 3.62 | 
3 | COc1ccc(NC(=O)CN(Cc2ccccc2)S(C)(=O)=O)cc1OC | 3.82% | 2.48 | 
4 | Cc1cc2oc3ccc(NCCC4CCCN4C)cc3c(=O)c2cc1C (centres undefined) | 10.1% | 4.87 | 
5 | C#CCOCCOCCOCCNc1nc(N2CCN(C(=O)CCCCCCCCCCNC(=O)Cn3cc(CCCCCN)nn3)CC2)nc(N2CCN(C(=O)CCCCCCCCCCNC(=O)[C@H](CO)n3cc(CCCSC)nn3)CC2)n1 | 60.8% (active) | 4.21 | > 100
6 | Cc1ccc2nc(N3CCN(C(=O)c4ccco4)CC3)sc2c1 | 15.7% | -1.75 | 
7 | Cc1[nH]n(-c2ccccc2)c(=O)c1/C=N/NC(=O)c1ccoc1C | 62% (active) | -3.23 | > 100
8 | O=C1NNC(c2ccccc2)=N/C1=C\c1ccc(Cl)cc1 | 43.9% (active) | 7.08 | > 100
9 | Nc1ccc2nn(-c3ccc(Cl)cc3)nc2c1 | 35.8% | 0.47 | 
10 | COc1ccc2sc(-c3ccccc3OC)c(-c3ccc(OCCN4CCCC4)cc3)c2c1 | 27.1% | 6.49 | 
11 | O=C(Cc1cc(=O)[nH][nH]1)N/N=C/c1ccccc1[N+](=O)[O-] | 5.01% | 0.43 | 
12 | Oc1ccc(N=Cc2c(O)ccc3ccccc23)cc1 | 19.4% | 0.51 | 
13 | Cc1ccc(S(=O)(=O)N2CCN(C(=O)c3ccccc3-c3nc4ccccc4s3)CC2)c(C)c1 | 34.1% | 4.66 | 
